Shown are actives, neighbours in structure and some others; about 1.8% of the full set was active somewhere.
TLR9-MyD88 block – inhibitors of TLR9-MyD88 association in cells, primary screen, cell-based, CHO, BLA complementation, fluorescence; Toll-like receptor 9 (Homo sapiens) + Myeloid differentiation primary response protein …; inhibition, % at 4.98 µM; CCF4 FRET ratio; AID 504734, 2011; 340,000 tested, 0.21% active;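 active = inhibition above the mean over all tested compounds plus 3 SD, cut at about 21% in these data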;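 also: 0% = DMSO only wells and 100% = clavulanate BLA inhibitor control wells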
Bim-Mcl-1 – inhibitors of Bim peptide binding to Mcl-1, primary screen, biochemical, bead-based flow cytometry, multiplex; AID 1009, 2008; Bim peptide-Mcl-1 binding; 190,000 tested, 0.1% active; inhibition, % at 10 µM; Induced myeloid leukemia cell differentiation protein Mcl-1 (Homo sapiens), Q07820; in the data active = inhibition above about 40%;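 also: 0% = no compound tracer wells and 100% = peptide blocker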
NOD2 RIPK2 PPI – NOD2-RIPK2 binding disruptors in cells, primary screen, fluorescence, CHO cells, BLA complementation | Receptor-interacting serine/threonine-protein kinase 2 (Homo sapiens), O43353 | CCF4 ratio | inhibition, % at 4.98 µM | 360,000 tested, 0.38% active | AID 624267, 2012; in the data active = inhibition above about 21%;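 also: 0% = vehicle only and 100% = reference blocker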
TLR4 MyD88 comp – inhibitors of TLR4-MyD88 association in cells, primary screen, cell-based, HeLa CL3-4, BLA complementation, FRET ratio; Toll-like receptor 4 (Homo sapiens) + Myeloid differentiation primary response protein …; HeLa CL3-4 TLR4/MyD88 BLA complementation; 200,000 tested, 0.18% active; inhibition, % at 8.4 µM; in the data active = inhibition above about 25%;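 also: 0% = vehicle and 100% = reference inhibitor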
Mcl1-Bid inh – Mcl-1/Bid binding inhibitors, primary screen, biochemical, TR-FRET, 1536-well; Induced myeloid leukemia cell differentiation protein Mcl-1 (Homo sapiens), Q07820; TR-FRET Mcl-1/Bid-Dy647 peptide binding; inhibition, % at 21.7 µM; 220,000 tested, 0.97% active; AID 1021, 2008;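 active = compounds that cut the binding signal by more than half at the single screening dose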;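 also: His-tagged Mcl-1 with europium anti-His antibody binding Bid BH3 peptide; 0% = Mcl-1 plus peptide wells and 100% = peptide-only wells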
Mcl1-Noxa inh – Mcl-1/Noxa binding inhibitors, primary screen, biochemical, TR-FRET, 1536-well | Induced myeloid leukemia cell differentiation protein Mcl-1 (Homo sapiens), Q07820 | TR-FRET Mcl-1/Noxa peptide binding, 2 h | inhibition, % at 21.7 µM | 220,000 tested, 1.5% active;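 active = compounds that cut the protein-peptide binding signal by more than 50% relative to plate controls in a single-dose test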;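 also: His-tagged Mcl-1 with rhodamine Noxa BH3 peptide and terbium anti-His antibody; 0% = Mcl-1 plus Noxa peptide wells and 100% = peptide-only wells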
Numbers without * were called inactive; . = no result given.

SMILES	TLR9-MyD88 block	Bim-Mcl-1	NOD2 RIPK2 PPI	TLR4 MyD88 comp	Mcl1-Bid inh	Mcl1-Noxa inh
NC(=O)c1ccsc1NC(=O)c1ccc(N2CCCC2=O)cc1	-9.3	0.0	3.3	-7.5	-1.7	54.9*
O=C(CNS(=O)(=O)Cc1ccccc1)NNc1ccccc1	.	.	-10.0	.	.	.
COc1ccc(-n2c(N)c(C(=O)NCc3ccco3)c3nc4ccccc4nc32)cc1	1.7	3.0	-1.1	-14.9	-11.5	57.9*
COc1cc(/C=C2/CC(C)OC2=O)c([N+](=O)[O-])cc1OC (stereo not drawn)	1.6	.	-14.2	.	.	.
O=C(NCCc1cccs1)Nc1nnc([C@H]2C[C@H](O)[C@@H](CO)O2)s1	.	.	2.6	.	.	.
O=[N+]([O-])c1ccccc1/C=C/C=N/n1c(-c2cc(-c3ccccc3)n[nH]2)n[nH]c1=S	-10.0	.	-11.4	.	-32.6	57.8*
O=C(O)c1cccc(NC(=S)N/N=C/c2ccccc2OCc2cccc(Br)c2)c1	-12.5	-3.0	-10.7	0.3	-38.5	55.8*
O=C1CC(=O)c2c1cccc2[N+](=O)[O-]	.	.	.	.	12.0	101.0*
O=C(N/N=C/c1cccc(O)c1)c1ccc(NC(=O)c2cccc([N+](=O)[O-])c2)cc1	0.5	0.0	-0.8	-5.4	-3.0	60.1*
Cc1ccc(C)c(OCCC(=O)N2CCN(S(=O)(=O)c3ccc([N+](=O)[O-])cc3)CC2)c1	-2.9	.	7.0	.	.	.
O=C1NN(c2cccc(Br)c2)C(=O)/C1=C/c1ccc(-c2cc([N+](=O)[O-])ccc2O)o1	-3.1	.	-3.5	.	98.1*	100.6*
O=c1/c(=C/c2ccc(O)c([N+](=O)[O-])c2)sc2nc3ccccc3n12	.	-2.0	5.9	18.9	28.2	79.9*
CC1(C(=O)NCc2ccco2)Cc2c(-c3cccc(C(F)(F)F)c3)ccnc2O1 (stereo not drawn)	.	.	11.8	.	.	.
COc1ccc(C(=O)C[n+]2ccc(-c3nnc4n3CCCCC4)cc2)cc1	3.2	.	-1.3	.	-46.2	75.6*
CC1(C)CC2(C)CC(=O)C1C(C(=O)O)C2C(=O)O (stereo not drawn)	-17.8	.	-8.9	.	.	.
NC(=O)Cn1c(=O)n(CCC(=O)NCCSCc2ccccc2)c(=O)c2ccccc21	3.5	0.0	2.8	-24.1	-3.2	14.9
COc1ccccc1NC(=O)c1ccccc1NS(C)(=O)=O	-3.6	0.0	-1.7	3.2	-2.5	4.9
CCOC(=O)c1sc(=S)n(C)c1C	-0.3	0.0	-0.9	1.5	-25.5	2.6
Cc1c(C(=O)NCc2ccc3c(c2)OCO3)sc(=O)n1Cc1ccc(-c2ccccc2)cc1	.	.	-5.8	.	.	.
COc1cc2[nH]c(=S)nc(NCCc3ccc(C)cc3)c2cc1OC	8.3	16.0	-13.4	-4.2	-40.6	20.4
COc1cccc(CNC(=O)Cn2ccc3cc(S(=O)(=O)N4CCCC4)ccc32)c1	-17.0	.	-2.0	.	.	.
Cc1c(C(=O)NNC(=O)c2ccccc2O)oc2ccccc12	-5.7	.	-17.4	.	.	.
O=C(COc1cc(Cl)c(Cl)cc1Cl)Nc1ccc([N+](=O)[O-])cc1Cl	-13.2	.	-6.1	.	-7.2	1.7
CCCCn1c(NCc2ccc(N(C)C)cc2)nc2ccccc21	-5.7	.	10.7	.	-29.9	89.4*
O=[N+]([O-])c1c(NCCO)cc(N2CCCCCC2)c2nonc12	-2.4	.	-6.6	.	.	.
SMILES	TLR9-MyD88 block	Bim-Mcl-1	NOD2 RIPK2 PPI	TLR4 MyD88 comp	Mcl1-Bid inh	Mcl1-Noxa inh
CC(C)Oc1ccc(C(=O)Nc2ccc(N(C)C)cc2)cc1	-8.3	3.0	7.4	-19.1	-31.6	78.2*
Cn1nc(C(=O)NC2CCC(O)CC2)c2ccccc2c1=O (stereo not drawn)	-0.7	.	-1.9	.	.	.
O=C(COc1cccc(Cl)c1)Nc1ccc2c(c1)CCC2	-3.3	-3.0	-7.4	-4.8	-1.7	16.8
CSc1nnc(-c2cc3c(s2)-c2ccccc2CC3)o1	-4.3	-3.0	4.0	-19.4	12.2	-9.1
COc1cc(OC)cc(C(=O)N[C@H](C(=O)OCC(=O)Nc2cccnc2Cl)C(C)C)c1	-4.5	.	-2.6	.	.	.
CCN=c1scc(C)n1/N=C/c1ccc(O)c(O)c1O	0.9	7.0	-0.7	-4.7	-28.3	60.2*
COc1cccc(/C=N/NC(=O)c2cc3c(OC)cccc3[nH]2)c1O	6.2	-4.0	-12.2	3.8	-35.9	59.0*
COc1ccc(/C=N/Nc2ncnc3c2[nH]c2ccccc23)c(OC)c1OC	-4.3	-5.0	-8.0	-8.0	48.6	54.8*
CCOC(=O)/C=C(\C)Sc1cc(O)c2ccccc2c1O	-2.4	.	6.0	.	-9.9	87.8*
C=CC[n+]1ccc(/C=C2\C=Cc3cc(C)ccc3N2CC)c2ccccc21	1.6	0.0	0.4	2.8	6.7	34.2
NS(=O)(=O)c1cc(C(=O)N=Nc2c(O)[nH]c3ccccc23)ccc1Cl	-3.0	.	-7.8	.	-1.1	51.0*
O=C(O)c1cccc(NC(=S)N/N=C/c2ccccc2OCc2ccc(Br)cc2)c1	7.5	-4.0	-3.0	-5.0	-36.7	51.9*
O=C1c2cccnc2C(Nc2ccc(Br)cc2)N1Cc1cccs1 (stereo not drawn)	-9.3	1.0	-1.9	5.4	62.4*	27.6
O=c1[nH]cnc2c1ncn2[C@@H]1O[C@H](COS(=O)(=O)O)[C@@H](O)[C@H]1O	-5.4	.	0.2	.	.	.
Cc1ccc(OCC(=O)NCc2ccco2)c([N+](=O)[O-])n1	-1.0	-3.0	0.4	4.2	79.6*	7.9
CCN(Cc1ccncc1)C(=O)c1cc(COc2c(F)cccc2F)on1	-1.1	.	2.5	.	.	.
COc1ccc(S(N)(=O)=O)cc1C(=O)NCC(C)(C)N1CCOCC1	8.6	.	8.3	.	.	.
O=C(CSc1nnc(-c2ccco2)c(-c2ccco2)n1)c1ccccc1	-0.2	1.0	6.1	-15.8	39.8	96.4*
Cc1ccc(-c2cc(C(=O)Nc3ccc(S(=O)(=O)Nc4ncccn4)cc3)[nH]n2)c(O)c1C	6.2	.	-4.8	.	-5.4	56.5*
O=c1[nH]n2c(=O)c3c([nH]c2c1N=Nc1cccc(Cl)c1)CCC3	0.9	2.0	-8.9	-7.4	-169.8	57.6*
CCOc1ccc2c(c1)C(N(CCN1CCOCC1)C(=O)Nc1ccccc1)CC(C)(C)O2 (stereo not drawn)	2.7	1.0	8.8	2.2	1.6	15.7
Cn1cc(C(=O)N/N=C/c2ccc([N+](=O)[O-])cc2)c2ccccc21	.	.	4.8	.	38.1	75.4*
FC(F)(F)c1cccc(CN2CCCCCC2)c1	6.0	1.0	-1.3	-7.1	51.5*	20.9
COc1cccc(/C=N/NC(=O)c2cc3cc([N+](=O)[O-])ccc3s2)c1O	-7.4	6.0	-7.5	1.2	84.5*	67.7*
